# Reference: PubChem BioAssay AID651784 (National Center for Advancing Translational Sciences (NCATS), 2012)
# Results filed as inconclusive are left out. Active and inactive are the calls of the source. The call rests on the fitted dose curve; in most records, active means well fitted inhibition curve with a large enough effect; inconclusive means small, poorly fitted or top-dose-only effect; inactive means no such curve, though single readings can be large or run the other way.
# Assay: Acumen qHTS Assay for Inhibitors of the mTORC1 Signaling Pathway in MEF (Tsc2-/-, p53-/-) Cells: Hit Validation;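 further: phospho-rpS6 Ser235/236 immunofluorescence normalized to propidium iodide cell count; nearly all actives have a fitted effect of over 65% in size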;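 on activity change, negative = inhibition: cells exposed to compound for 24 hours; plate controls were DMSO for no effect and 7.5 nM rapamycin control for full effect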
# Conditions: Acumen imaging; activity change, negative = inhibition: at 37.3 µM (top of the series)
# Potency means the concentration at half of the fitted maximal effect.
SMILES,Potency,"activity change, negative = inhibition [%]"
CN(c1ccccc1)S(=O)(=O)c1ccc(NC(=O)c2nc(S(C)(=O)=O)ncc2Cl)cc1,1.47 µM (active),–
CCOc1ccccc1NC(=O)c1cn(C2CCCC2)c(=O)c2c1c1ccccc1n2C,–,-10.9
COc1ccc(CCNC(=O)CCCn2nc(C)c3sc4ccccc4c3c2=O)cc1OC,–,-12
Cc1ccc(O)c(C(CC(=O)NCC2(c3ccccc3)CCCC2)c2ccccc2)c1 (stereo not drawn),–,2.09
CCCCC1CCC(C(=O)N2CC(=O)Nc3ccc(Cl)cc3C2c2ccc(F)cc2)CC1 (stereo not drawn),–,-41.1
Cc1ccc(CS(=O)(=O)c2ncc(Cl)c(C(=O)Nc3nnc(C(C)C)s3)n2)cc1,5.85 µM (active),–
COc1ccc(Cl)cc1C1CC(=O)Nc2cc3c(cc21)OCCO3 (stereo not drawn),–,-26.9
COc1ccc(CNC(=O)C2CCN(c3nc4ccc(C)cc4[nH]3)CC2)cc1,–,22.4
COc1ccc(-n2ncc3c(NCCCOC(C)C)ncnc32)cc1,–,1.17
COc1ccc(OCC(=O)NCc2ccc3c(c2)CCN3C(=O)c2ccccc2)cc1,16.5 µM (active),–
Cc1ccc(-n2ncc(C(=O)NCCCN3CCc4ccccc4C3)c2C2CCN(C(=O)OC(C)(C)C)CC2)c(C)c1,–,-11.4
CC(C(=O)NCc1cccc(Br)c1)n1ncn2cccc2c1=O (stereo not drawn),–,1.66
O=C(COc1ccc(F)cc1)Nc1ccc(Cl)c(-c2nc3ccccc3[nH]2)c1,–,-4.39
Cc1cccc(NC(=O)c2c(N)sc3c2CCC(C)C3)c1 (stereo not drawn),–,15.3
Cc1ccccc1S(=O)Cc1ccc(C(=O)N2CCN(c3cccc(C)c3C)CC2)o1 (stereo not drawn),6.56 µM (active),–
COc1ccc2c(CNCCc3cccs3)c(C(=O)O)n(Cc3ccc(F)cc3Cl)c2c1,–,-51.9
COc1ccc(CCNC(=O)c2ccc3c(c2)N(Cc2ccccc2)CCS3)cc1OC,5.21 µM (active),–
COc1ccc(Oc2nc3c(C)cccn3c(=O)c2/C=C(\C#N)c2nc3ccccc3[nH]2)cc1,–,11.5
COc1ccc(NS(=O)(=O)c2ccc(-n3cccn3)cc2)cc1OC,–,-78.8
Cc1cccc(CSCCNC(=O)CN(c2ccccc2)S(=O)(=O)N(C)C)c1,–,3.74
COc1cc(Nc2nc(SCC(=O)c3ccc(Cl)c(Cl)c3)nc3ccccc23)cc(OC)c1,–,-51.7
COc1ccc(C2=NS(=O)(=O)N(C)C(C(=O)Nc3ccc(OC(F)(F)F)cc3)=C2)cc1,–,2.76
CCOc1ccc(NC(=O)c2sc3nc4c(cc3c2N)CCCCCC4)cc1,9.27 µM (active),–
